T1: UNK ZnF1-3 (human, UniProt Q9C0B0 31-174)
T1 sequence: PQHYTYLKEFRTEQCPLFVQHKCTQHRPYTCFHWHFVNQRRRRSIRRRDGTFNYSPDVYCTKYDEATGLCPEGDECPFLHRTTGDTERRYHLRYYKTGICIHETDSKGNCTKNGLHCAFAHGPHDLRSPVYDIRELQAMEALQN

B1: 61074685_61077595_487_3pUTR_ENSG00000119541_ENST00000238497|human|control|control (ssRNA)
RNA: GGGAGUUCUACAGUCCGACGAUCUCUUUUUUUCAGGAUCAUCAGAUUCUCCUUCCCCAUCACUGUCAUUCCCCUUCUCAUCUGCUGGACUCGGCUGUCCUUCUUUCACUGGCUUCUGUGCUUUUUUCUCUUUAUUUUUCAGGUCAACAGAGGAUUGAGCAUCA
B2: chr7:149068622:149068623:-_ENSMUSG00000025139_ENSMUST00000001950|mus_hu|mus_mus_mus_hu_False|8_28 (ssRNA)
RNA: GGGAGUUCUACAGUCCGACGAUCGUGAGGCCUCUGAGUGUGGCUUGUGGUCUGUCCUGGGUUAGAGUUGUUAAUAUCACGGAACAUACCAUCUAGAACGUUCCAGUCUGCCUGACUACCUUCAUUCGCAAGAGGGCAGAAAUCCAACAGAGGAUUGAGCAUCA
B3: chr5:138634757:138634758:+_ENSMUSG00000036968_ENSMUST00000110934|mus_hu|FALSE|FALSE (ssRNA)
RNA: GGGAGUUCUACAGUCCGACGAUCGUAGACCAAGUAUCUAUCCCACCUAAAUUAUCAGCAACUCCAGGCCAUGACCCAGUGUCCCAUUCUCCUUCACGGUUUGCUGGUGUGUAGCCUCCUGGAUACAGGCAAUGUAUAUAGAUCCAACAGAGGAUUGAGCAUCA
B4: chr17:56552419:56552420:-_ENSMUSG00000013236_ENSMUST00000086828|mus_mus|mus_mus_mus_hu_False|58_88 (ssRNA)
RNA: GGGAGUUCUACAGUCCGACGAUCAAAAAAUACACUAUUUAAAAAAAAAAGAAAAAAACGGGAUACAGUUACACUGACACUAUUAAAAGAAAGCUGGAUUCUGGUCCCAGCCCAGUGUCCCCAGGCUGCAGAGCGGGGAGGAGCCAACAGAGGAUUGAGCAUCA
B5: chr17:56552419:56552420:-_ENSMUSG00000013236_ENSMUST00000086828|mus_mus|mus_mus_mus_hu_False|8_88 (ssRNA)
RNA: GGGAGUUCUACAGUCCGACGAUCAAAAAAUACACUAUUUAAAAAAAAAAGAAAAAAACGGGAUACAGUUACACUGAGAGUUUUAAAAGAAAGCUGGAUUCUGGUCCCAGCCCAGUGUCCCCAGGCUGAGUGCGGAAGAGGAGCCAACAGAGGAUUGAGCAUCA
B6: chr17:56552419:56552420:-_ENSMUSG00000013236_ENSMUST00000086828|mus_mus|mus_mus_mus_hu_False|28_88 (ssRNA)
RNA: B4 RNA with C77G, C79G, A81U, C107U, A108U, C112A, G114A, U115A
B7: chr17:56552419:56552420:-_ENSMUSG00000013236_ENSMUST00000086828|mus_mus|mus_mus_mus_hu_False|88_88 (ssRNA)
RNA: B4 RNA with C77G, C79G, A81U
B8: 30734625_30737523_1216_CDS_ENSG00000101337_ENST00000398022|human|control|control (ssRNA)
RNA: GGGAGUUCUACAGUCCGACGAUCCAGGGAGCUGAGGAUCAUGGGGUACUGGGGGGGCCUGAAGACGUCGCCGUGCACCAACUUCCACCCAGACUCCUCCAUGGUGUCUUCAAUGUCAUCCUCCUUGUUGUAGUUGGCAAUGUCCAACAGAGGAUUGAGCAUCA
B9: chr7:149068622:149068623:-_ENSMUSG00000025139_ENSMUST00000001950|mus_hu|mus_mus_mus_hu_False|68_68 (ssRNA)
RNA: GGGAGUUCUACAGUCCGACGAUCGUGAGGCCUCUGAGUGUGGCUUGUGGUCUGUCCUGGGUUAGAGCUGCUGGUAACACGGAACAUACCAUCUAGAACGUUCCAGUCCCGCCUGACACCUUCAUUCCCAAUGGAGAAGAAAUCCAACAGAGGAUUGAGCAUCA
B10: chr1:93299114:93299115:+_ENSG00000122406_ENST00000370321|hu_hu|motif|central (ssRNA)
RNA: GGGAGUUCUACAGUCCGACGAUCUUGUAUCACCAAGCGUUUCCGAGCAUAAUAAUCAGUUUUACCCUCUCGUCGUCUUCGGAAUUUCACUUGGUAUCUCUUAAAGUAGGCCUUAUUCUUAACAACUUUAACAAACCCCAUCCUCAACAGAGGAUUGAGCAUCA
B11: chr3:32335226:32335227:+_ENSMUSG00000027665_ENSMUST00000108243|mus_mus|motif|central (ssRNA)
RNA: GGGAGUUCUACAGUCCGACGAUCGGCCUCUCUGAACAGUUCAUGUUUGAUGGUGACGAGUGUGGCCUCACGGAGGCAUUCGGAAGUCACUAUCAUUCCAUUGGGGAGUAAACAUUCCACUAGGAUUCGUGGGGGCAUCAAGUGCAACAGAGGAUUGAGCAUCA
B12: chr7:54825262:54825263:-_ENSG00000132432_ENST00000352861|hu_hu|hu_hu_hu_mus_False|48_78 (ssRNA)
RNA: GGGAGUUCUACAGUCCGACGAUCCUGCCGGCUGGGCUCCACAAACUGCAUUACCUGCAUGACUGCCGUUGGAUGGCGGAUUGAGAGUGCCAGGGACCGUAGCUCAGGAGAGAACCGAGCCCAACGGAACCGGAAGCUGGCAACCAACAGAGGAUUGAGCAUCA
B13: 93048056_93048176_2666_3pUTR_ENSMUSG00000020964_ENSMUST00000021347|mouse|control|control (ssRNA)
RNA: GGGAGUUCUACAGUCCGACGAUCCACUGAGAGUUGUCAUUCCGUAUGGCACUGAAACAAACAUUCACUGCAGCUCUGCCGAGAGCCGCGCAUCCCUGAAAAGGAAGGCAGCAGGUUCUAAGCAGCUUCUGGGAUUCAACACGCCAACAGAGGAUUGAGCAUCA
B14: chr17:56552419:56552420:-_ENSMUSG00000013236_ENSMUST00000086828|mus_mus|mus_mus_mus_hu_False|88_98 (ssRNA)
RNA: B4 RNA with U38A, U39A, C77G, C79G, A81U
B15: chr17:56552419:56552420:-_ENSMUSG00000013236_ENSMUST00000086828|mus_mus|mus_mus_mus_hu_False|1_88 (ssRNA)
RNA: B4 RNA with C77G, C79G, A81U, A138C, G139A, C143G
B16: chr17:56552419:56552420:-_ENSMUSG00000013236_ENSMUST00000086828|mus_mus|mus_mus_mus_hu_False|48_88 (ssRNA)
RNA: B4 RNA with C77G, C79G, A81U, G88A, G92A, C93U, U94A, G95A
B17: chrX:165757501:165757502:-_ENSMUSG00000031352_ENSMUST00000112115|mus_mus|FALSE|FALSE (ssRNA)
RNA: GGGAGUUCUACAGUCCGACGAUCAGCAGGAGAAGAUGCUGAGGCACCCAUGGCUGGAAUCACAGGGGUCACUCCCAAUCUAAAAUACCCAGCAAAACGGGAGGCAAGGAGCGGCGAAGGGCAGGAAGCCACCAGUGUUGCCUUCAACAGAGGAUUGAGCAUCA
B18: chr17:56552419:56552420:-_ENSMUSG00000013236_ENSMUST00000086828|mus_mus|mus_mus_mus_hu_False|18_88 (ssRNA)
RNA: GGGAGUUCUACAGUCCGACGAUCAAAAAAUACACUAUUUAAAAAAAAAAGAAAAAAACGGGAUACAGUUACACUGAGAGUUUUAAAAGAAAGCUGGAUUCUGGUCCCAGCCCAGUGGCAGGCAGGGGCAGAGCGGGGAGGAGCCAACAGAGGAUUGAGCAUCA
B19: chr14:92628060:92628061:+_ENSG00000165934_ENST00000298875|hu_hu|motif|central (ssRNA)
RNA: GGGAGUUCUACAGUCCGACGAUCUUGACAUCAUGUCCUUUAUACAAUGGCAUAUUGUUCAUAUAAAAGGUCUCUUAUCCGGUAAAAAUCUUGACAAAGGCAGCCUUCUAAUCCAAUGCGUCCAGUUUCCGUUCUGCGGACUGCCAACAGAGGAUUGAGCAUCA
B20: chr17:32333828:32333829:-_ENSMUSG00000024002_ENSMUST00000121285|mus_mus|FALSE|FALSE (ssRNA)
RNA: GGGAGUUCUACAGUCCGACGAUCUACAGUACAGCCACAGUCACACACUACCCACAGCGCAGUGGGAGCCGCCGCUCACUGAGGAGACGAUCACACCAUUUGGAGAUAAGCAGUGCCACUGUGUCUGAGGAGAAGAGAGUUAAACAACAGAGGAUUGAGCAUCA
B21: chr17:88387627:88387628:+_ENSMUSG00000005370_ENSMUST00000005503|mus_hu|motif|central (ssRNA)
RNA: GGGAGUUCUACAGUCCGACGAUCAAAAUCAUCUCCAAAAAAAGUCUUCGUAAUGCAAGGAUGGCGUGAUCCUUUAAGCUCGGAGAAGGGGGGGGUAUCUUCCGGCAACAGAAUUACUGGGCGACACAUAGGACCAUCACCCCCCAACAGAGGAUUGAGCAUCA
B22: chr8:26941818:26941819:-_ENSMUSG00000031575_ENSMUST00000166078|mus_mus|FALSE|FALSE (ssRNA)
RNA: GGGAGUUCUACAGUCCGACGAUCACUAGCAGACACAGCACUGCUUUGUUUCUGGUUGUCAUAAGCAGGACCAAUAUUACUAAGAUCCUGAUCCAAAAGUCCAAACUUGGGGUAAUCUUCUUCUGGGUCUUUGCUUCCUGGGUCCAACAGAGGAUUGAGCAUCA

Positions count from the first letter of the chain named. Whole data set: some 24,000 sequences, median “enrichment r” near 0.99, cut for the highest 2% near 3.7. This is one part of a sample in which the highest values are shown more often than they occur.

For the experiment, the target named is T1, UNK ZnF1-3. In words: nsRBNS (natural sequence RNA bind-n-seq); RBNS binding buffer (assumed for nsRBNS): 25 mM Tris pH 7.5, 150 mM KCl, 3 mM MgCl2, 0.01% Triton X-100, 500 ug/ml BSA, 20 U/ml SUPERase-In, 4 C; UNK is unkempt and MSI1 is Musashi-1; names of the RNAs are library labels; protein concentration not given here; high values mean tight binding.
B1 had a binding signal of 0.231 enrichment R. The same measure for B2: 0.726 enrichment R; for B3: 0.757 enrichment R; for B4: 12.3 enrichment R. The molecule B5 had a binding signal of 6.77 enrichment R. Under B6 stands 8.27 enrichment R. Regarding B7, the binding signal came out at 7.69 enrichment R. Take B8: the binding signal is 0.573 enrichment R.

In the case of B9, the binding signal is 0.824 enrichment R. Molecule B10 returned a binding signal of 0.572 enrichment R. In turn, B11 registered a binding signal of 1.05 enrichment R.

Molecule B12 showed a binding signal of 1.55 enrichment R. The same measure for B13: 0.952 enrichment R; for B14: 16 enrichment R. Take B15: the binding signal was 7.19 enrichment R. Regarding B16, the binding signal is 16.3 enrichment R. The same measure for B17: 1.75 enrichment R; for B18: 9.03 enrichment R; for B19: 0.899 enrichment R.

In turn, B20 came in with a binding signal of 1.36 enrichment R. Under B21 stands 1.58 enrichment R; under B22, 0.761 enrichment R.
